Bioassay records (PubChem)
CYP2C19 inhib = blockers of cytochrome P450 2C19 activity – biochemical, luminescence, ADME assay, primary screen. P33261. CYP2C19 Supersomes, luciferin-H EGE luminescence, 30 min. inhibition, % at 5 µM. 96,000 tested, 21% active. AID 778, 2007;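 active = CYP2C19 inhibition above a set limit at 5 µM in the primary screen, cut at about 50% in these data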
CYP2C19 act = human CYP2C19 activators, primary screen, biochemical, luminescence; Cytochrome P450 2C19 (Homo sapiens), P33261; recombinant CYP2C19, luciferin-H EGE luminescence; hits give high values; 0 = fully inhibited enzyme, 1 = untreated enzyme; activation factor at 5 µM; 96,000 tested, under 10 active;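 active = activation factor of at least 2 at 5 µM in the primary screen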
CYP2C9 inh = blockers of cytochrome P450 2C9 activity – biochemical, luminescence, ADME assay, primary screen; P11712; CYP2C9 Supersomes, luciferin-H conversion; inhibition, % at 5 µM; 96,000 tested, 20% active;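 active = blocking of liver enzyme CYP2C9 beyond about 50% at 5 µM, limit read from the data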
Target sequence (P11712 whole entry, looked up): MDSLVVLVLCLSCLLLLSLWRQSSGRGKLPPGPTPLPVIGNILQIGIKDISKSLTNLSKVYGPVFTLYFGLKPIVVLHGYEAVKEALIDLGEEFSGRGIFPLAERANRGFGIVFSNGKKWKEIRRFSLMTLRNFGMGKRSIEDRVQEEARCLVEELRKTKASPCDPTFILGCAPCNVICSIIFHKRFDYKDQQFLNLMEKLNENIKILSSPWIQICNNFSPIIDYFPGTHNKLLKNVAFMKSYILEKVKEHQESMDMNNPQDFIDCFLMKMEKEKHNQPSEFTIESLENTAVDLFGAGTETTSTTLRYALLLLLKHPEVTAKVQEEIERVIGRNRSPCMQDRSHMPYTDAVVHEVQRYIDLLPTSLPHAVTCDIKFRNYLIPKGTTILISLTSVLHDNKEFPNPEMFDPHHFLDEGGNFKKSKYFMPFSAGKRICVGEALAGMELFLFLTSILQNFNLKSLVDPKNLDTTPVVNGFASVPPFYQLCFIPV
CYP2C9 activ = human CYP2C9 activators, primary screen, biochemical, luminescence; Cytochrome P450 2C9 (Homo sapiens), P11712; recombinant CYP2C9, luciferin-H conversion; hits give high values; factor 1 = untreated enzyme, 0 = blocked; activation factor at 5 µM; 96,000 tested, 1.4% active;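 active = activation factor of 2 or more for CYP2C9 at a 5 µM dose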
PTK2B oligo ant = antagonists of Pyk2 self-association, primary screen, Q293 cells, FERM NanoBiT luminescence, HTS | Protein-tyrosine kinase 2-beta (Homo sapiens), Q14289 | hits give low values | z-score (the deposit names both 25 µM and 10 µM) | 99,000 tested, 0.83% active | AID 1347419, 2020;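 active = Z-score of -3 or lower, scaled per plate to the spread of control and sample wells; inactive = z-score above -3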;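 also: negative z-score means lost luminescence so less FERM oligomerization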
A number is an active result; n = inactive; x = not tested or not shown. An excerpt weighted towards active compounds, which were near 28% of everything screened.

SMILES	CYP2C19 inhib	CYP2C19 act	CYP2C9 inh	CYP2C9 activ	PTK2B oligo ant
O=C(NCCc1ccc(O)cc1)c1ccc(Cl)cc1	n	n	n	2.3	n
O=C(Nc1cccc(C(F)(F)F)c1)N(Cc1ccc(Cl)cc1)CC(O)C(F)(F)F (stereo not drawn)	n	n	n	n	n
Cc1ccccc1NC(=O)Cn1cnc2c(oc3ccccc32)c1=O	63.8	n	59.0	n	n
COc1ccc(CCNC(=O)c2cc(-c3ccc(C)c(C)c3O)n[nH]2)cc1OC	n	n	n	n	n
COc1cc(C)nc(N(Cc2ccccc2)S(=O)(=O)c2ccccc2)n1	83	n	74	n	n
O=C(COC(=O)Cc1ccsc1)NCC1CCCCC1	57	n	n	n	n
c1ccc(-c2onc3c2CCCC3)cc1	57.8	n	n	n	n
COc1cc(C(=O)OCC(=O)c2c[nH]c3ccccc23)ccc1OCC(=O)N1CCOCC1	51.0	n	77.5	n	n
N#Cc1nc(COc2ccccc2)oc1N1CCOCC1	n	n	n	n	n
CCn1c(=O)n(CC)c2cc(S(=O)(=O)Nc3c(C)cccc3C)ccc21	94	n	67	n	x
CCC(Sc1nc2c(c(=O)[nH]1)CCC2)C(=O)Nc1cccc(OC)c1 (stereo not drawn)	n	n	62	n	n
COC(=O)c1ccc(N=C2S/C(=C\c3cc(C)n(-c4cccnc4)c3C)C(=O)N2C)cc1	x	x	x	x	n
Cc1cc(NC(=O)COC(=O)C2CCN(S(=O)(=O)c3ccc(Cl)cc3)CC2)no1	n	n	62	n	n
CCNc1nc(NC(C)(C)C)nc(N(C#N)CC)n1	n	n	n	n	n
Cc1cc(N2CCC(N(C)C3CCCC3)CC2)nc2cc(O)ccc12	n	n	n	n	x
COCCCNC(=O)C(C#N)c1nc2ccccc2nc1N1CCCC1 (stereo not drawn)	x	x	x	x	n
CCOc1ccc(C2CC(c3ccc(OC)cc3)n3ncnc3N2)cc1 (stereo not drawn)	n	n	n	n	x
CC(C)C(=O)N(Cc1cc2ccccc2[nH]c1=O)C(C)(C)C	n	n	n	n	n
CC(=O)c1ccc(N2CCN(C(=O)c3ccc(NC(=O)C4CCCO4)cc3)CC2)cc1 (stereo not drawn)	n	n	n	n	n
O=c1[nH]c(/C(=N\O)c2ccccc2)no1	n	n	n	n	n
CCC1CCCCN1c1nc(-c2ccncc2)nc2ccccc12 (stereo not drawn)	99.3	n	100.3	n	n
CCOc1cc(C2C(C(=O)N3CCCCC3)=C(C)NC3=C2C(=O)CCC3)cc(Br)c1O (stereo not drawn)	n	n	n	n	n
CCCCn1nnnc1NCc1ccc(OC)c(OC)c1	n	n	n	n	n
O=C(COc1ccc(-c2nnco2)cc1)N1CCN(S(=O)(=O)c2ccccc2)CC1	84	n	67	n	n
Cc1ccc(C(=O)CSc2nnnn2C(C)C)c(C)c1	77	n	n	n	n
SMILES	CYP2C19 inhib	CYP2C19 act	CYP2C9 inh	CYP2C9 activ	PTK2B oligo ant
Cc1ccc(Cl)cc1N1CCN(Cc2nc3ccsc3c(=O)[nH]2)CC1	70	n	n	n	n
COCCn1c(C)cc(C(=O)CSc2nc3ccccc3c(=O)[nH]2)c1C	n	n	n	n	n
Cc1ccc(C(C#N)N2CCOCC2)cc1 (stereo not drawn)	x	x	x	x	n
CCN(CCCNC(=O)C1CCC(=O)N1C(C)C)c1cccc(C)c1 (stereo not drawn)	n	n	n	n	n
COc1ccc(C2=NOC3(CC(=O)N(c4ccc5ccccc5c4)C3=O)C2)c(OC)c1 (stereo not drawn)	n	n	n	n	n
CCCn1nc2cc(C(=O)NC3CCCc4ccccc43)ccc2c1OCC (stereo not drawn)	n	n	n	n	x
CCOC(=O)N1CCN(C(=O)c2ccc3c(=O)n(CCc4ccccc4)c(=S)[nH]c3c2)CC1	72	n	71	n	n
CCN(CC)S(=O)(=O)c1ccc(Cc2ncc(C(F)(F)F)cc2Cl)s1	83.4	n	59.1	n	n
CC(NC(=O)COC(=O)Cc1ccsc1)C1CC2CCC1C2 (stereo not drawn)	92	n	n	n	n
COc1ccccc1N(CC(=O)NCc1ccccc1)C(=O)CCC(=O)Nc1cc(C)ccn1	x	x	x	x	n
CCC(C)(C)n1nnnc1C(c1ccccn1)N1CCCCC1 (stereo not drawn)	x	x	x	x	n
CCOc1cc(/C=C(/C#N)C(=O)Nc2ccc(O)cc2)cc(Br)c1O	61	n	94	n	n
CCOc1cc(/C=N/NC(=O)COc2cccc(C)c2)ccc1OC(=O)c1cccs1	n	n	59	n	n
